# Several values for one entry are separate records, joined by “and”; a condition that tells them apart may be missing. Equal entries are not always repeated. Structures can show the parent of a compound that is named as a salt. In all, about 5,800 compounds went through this assay and about 620 (11%) showed activity. The list comes from a sample in which actives are over-represented; it also holds similar structures and randomly drawn compounds. Unmarked numbers belong to inactive results.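 The calls were made as follows: active = score above a cut-off or among the top three wells of a plate; in these data no inactive exceeds 0.85.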
# Test system: primary human hepatic stellate cells (donor 1)
# Assay: scaled lipid accumulation score (0 = DMSO-like, 1 = nortriptyline-like); higher = stronger HSC inactivation (lipid re-accumulation), active = hit call of the paper
# Details: 48 h
# [1] = library stock concentration: 3.33 mM
# [2] = library stock concentration: 10 mM
# [3] = library stock concentration: 1 mM
# [4] = library stock concentration: 80 uM
# [5] = library stock concentration: 400 uM
# [6] = library stock concentration: 2 mM
structure (smiles),measurement,setting,value
Cc1nc2cc3nc(-c4cccs4)cnc3cc2n1C,scaled lipid accumulation score,[1],≤ 0
Cc1csc(-c2nnc(Nc3ccc(Oc4ncccc4-c4ccnc(N)n4)cc3)c3ccccc23)c1,scaled lipid accumulation score,[1],≤ 0
same,scaled lipid accumulation score,[2],≤ 0
CCCCCCCCCCCCCCCCC/C=C/C(=O)O [.DELTA.2-trans Eicosenoic Acid],scaled lipid accumulation score,[3],≤ 0
O=C(Nc1ccc([N+](=O)[O-])cc1Cl)c1cc(Cl)ccc1O [Niclosamide] [listing 1 of 2 here],scaled lipid accumulation score,,0.776
O=C(Nc1cc(C(F)(F)F)cc(C(F)(F)F)c1)c1cc(Cl)ccc1O [IKK-2 Inhibitor V],scaled lipid accumulation score,[1],≤ 0
O=C(Nc1ccc([N+](=O)[O-])cc1Cl)c1cc(Cl)ccc1O [Niclosamide] [listing 2 of 2 here],scaled lipid accumulation score,library stock concentration: 6.1 mM,1.15 (active)
same,scaled lipid accumulation score,[2],1.08 (active)
Cc1oncc1C(=O)Nc1ccc(C(F)(F)F)cc1 [Leflunomide],scaled lipid accumulation score,,≤ 0
same,scaled lipid accumulation score,[4],0.045
same,scaled lipid accumulation score,[5],≤ 0
same,scaled lipid accumulation score,[6],≤ 0
same,scaled lipid accumulation score,[1],≤ 0
O=C(Nc1cc(C(F)(F)F)cc(C(F)(F)F)c1)c1cc(Cl)ccc1O [listing 1 of 3 here],scaled lipid accumulation score,[2],1.1 (active)
O=C(Nc1cc(C(F)(F)F)cc(C(F)(F)F)c1)c1cc(Cl)ccc1O [listing 2 of 3 here],scaled lipid accumulation score,[1],0.722
O=C(Nc1ccccc1)c1cc([N+](=O)[O-])ccc1Cl,scaled lipid accumulation score,[3],≤ 0
same,scaled lipid accumulation score,[1],0.023
same,scaled lipid accumulation score,[2],≤ 0 and 0.358 and 0.105
O=c1oc(-c2ccc(C(F)(F)F)cc2)nn1Cc1cc(Cl)ccc1O,scaled lipid accumulation score,[2],0.172
O=C(Nc1ccccc1)c1ccccc1O [Salicylanilide],scaled lipid accumulation score,[1],≤ 0
same,scaled lipid accumulation score,library stock concentration: 9.4 mM,0.019
same,scaled lipid accumulation score,[2],0.041
O=C(Nc1cc(C(F)(F)F)cc(C(F)(F)F)c1)c1cc(Cl)ccc1O [listing 3 of 3 here],scaled lipid accumulation score,[2],1.61 (active)
C[C@]12CC[C@@H]3c4ccc(O)cc4CC[C@H]3[C@@H]1C[C@H](O)[C@@H]2O,scaled lipid accumulation score,[2],≤ 0
O=C1CCC(c2ccc(-n3ccnc3)cc2)=NN1 [Imazodan],scaled lipid accumulation score,[2],≤ -0.07
CC(C)n1cnc2c(NCc3ccccc3)nc(NCCCO)nc21 [Bohemine],scaled lipid accumulation score,[4],≤ -0.001
same,scaled lipid accumulation score,[5],≤ -0.001
same,scaled lipid accumulation score,[6],≤ -0.001
same,scaled lipid accumulation score,[1],≤ 0
same,scaled lipid accumulation score,[2],0.099
Cc1cc(OCc2nnc(SC3CCCC3)n2-c2cccnc2)ccc1-c1ccc(S(C)(=O)=O)cc1,scaled lipid accumulation score,[1],0.619
same,scaled lipid accumulation score,[2],0.187
CN(C)[C@@H]1C(O)=C(C(=O)NCN2CCCC2)C(=O)[C@@]2(O)C(O)=C3C(=O)c4c(O)cccc4[C@@](C)(O)[C@H]3C[C@@H]12,scaled lipid accumulation score,[2],≤ 0
CN(C)[C@@H]1C(O)=C(C(=O)NCN2CCCC2)C(=O)[C@@]2(O)C(O)=C3C(=O)c4c(O)cccc4[C@@](C)(O)[C@H]3C[C@@H]12 [Rolitetracycline],scaled lipid accumulation score,,≤ 0
CC(=O)N(OCc1ccccc1)[C@H]1c2cc(C#N)ccc2OC(C)(C)[C@H]1O,scaled lipid accumulation score,[2],≤ 0
N[C@@H]1CCN(O)C1=O,scaled lipid accumulation score,[2],≤ 0
CCCCCCCCCCCCCCCC(=O)NC[C@@H](C)O [R-Palmitoyl-(2-methyl) Ethanolamide],scaled lipid accumulation score,[3],≤ 0
COc1ccc2cc1Oc1ccc(cc1)C[C@@H]1c3c(cc4c(c3Oc3cc5c(cc3OC)CCN(C)[C@H]5C2)OCO4)CCN1C [Cepharanthine],scaled lipid accumulation score,[1],1.03 (active)
COc1ccc2cc1Oc1ccc(cc1)C[C@H]1c3cc(c(OC)cc3CCN1C)Oc1c(OC)c(OC)cc3c1[C@H](C2)N(C)CC3 [Tetrandrine],scaled lipid accumulation score,,0.685
same,scaled lipid accumulation score,[1],0.783
same,scaled lipid accumulation score,[2],0.45
COc1ccc2c(c1OC)C(=O)O[C@@H]2[C@H]1c2c(cc3c(c2OC)OCO3)CCN1C [Noscapine hydrchloride],scaled lipid accumulation score,[2],≤ -0.055
COc1cc2c3cc1Oc1cc(ccc1O)C[C@@H]1c4c(cc(OC)c(O)c4Oc4ccc(cc4)C[C@@H]3N(C)CC2)CC[N+]1(C)C [Tubocurarine chloride],scaled lipid accumulation score,library stock concentration: 3.1 mM,≤ 0
COc1ccc2cc1Oc1ccc(cc1)C[C@H]1c3c(cc4c(c3Oc3cc5c(cc3OC)CCN(C)[C@@H]5C2)OCO4)CCN1C [Cepharanthine] [listing 1 of 2 here],scaled lipid accumulation score,[2],0.689
COc1cc2c(cc1OC)[C@@H]1Cc3ccc(OC)c(OC)c3CN1CC2 [Rotundine],scaled lipid accumulation score,[1],≤ 0
same,scaled lipid accumulation score,[2],≤ 0
COc1ccc2c(c1OC)C(=O)O[C@@H]2[C@H]1c2c(cc3c(c2OC)OCO3)CCN1C [Noscapine hydrochloride],scaled lipid accumulation score,library stock concentration: 4.4 mM,0.008
same,scaled lipid accumulation score,[2],0.011 and 0.074
COc1cc2c3cc1Oc1c(OC)c(OC)cc4c1[C@@H](Cc1ccc(OC(=O)c5ccc([N+](=O)[O-])cc5)c(c1)Oc1ccc(cc1)C[C@@H]3N(C)CC2)N(C)CC4 [E6 berbamine],scaled lipid accumulation score,library stock concentration: 6.6 mM,0.933 (active)
COc1ccc2cc1Oc1ccc(cc1)C[C@H]1c3c(cc4c(c3Oc3cc5c(cc3OC)CCN(C)[C@@H]5C2)OCO4)CCN1C [Cepharanthine] [listing 2 of 2 here],scaled lipid accumulation score,[2],0.944 (active)
COc1ccc2c(c1OC)C(=O)O[C@@H]2[C@H]1c2c(cc3c(c2OC)OCO3)CCN1C [Noscapine],scaled lipid accumulation score,,≤ 0
COc1cc2c(c(OC)c1OC)-c1c(cc3c(c1OC)OCO3)CC(C)C(C)C2 (stereo unspecified) [Schisandrin B (Sch B)],scaled lipid accumulation score,[1],≤ 0
same,scaled lipid accumulation score,[2],≤ -0.001
COc1ccc2cc1Oc1ccc(cc1)C[C@H]1c3cc(c(OC)cc3CCN1C)Oc1c(OC)c(OC)cc3c1[C@H](C2)N(C)CC3 [Tetrandine],scaled lipid accumulation score,library stock concentration: 8 mM,0.535
Cc1cc(C(N)=O)ccc1-n1c(CCC(=O)O)ccc1-c1ccc(-n2ccnc2)cc1,scaled lipid accumulation score,[1],≤ -0.009
same,scaled lipid accumulation score,[2],≤ 0
"O=C(O)c1ccc2c(c1)CCCC2 [5,6,7,8-tetrahydro-2-Naphthoic Acid]",scaled lipid accumulation score,[3],≤ 0
CS(=O)(=O)c1ccc(Cn2c3c(c4cc(F)cc(F)c42)CCCC3CC(=O)O)cc1 (stereo unspecified),scaled lipid accumulation score,[2],≤ -0.006
O=C(O)c1ccc2c(c1)nc(Nc1cccc(Cl)c1)c1ccncc12 [CX-4945 (Silmitasertib)],scaled lipid accumulation score,[1],≤ 0
same,scaled lipid accumulation score,[2],≤ 0
O=C(O)c1ccc2c(c1)nc(Nc1cccc(Cl)c1)c1ccncc12,scaled lipid accumulation score,[5],≤ -0.005
same,scaled lipid accumulation score,[6],≤ -0.005
same,scaled lipid accumulation score,[2],≤ -0.005
OC[C@H]1O[C@H]([S-])[C@H](O)[C@@H](O)[C@@H]1O.[Au+] [Aurothioglucose],scaled lipid accumulation score,library stock concentration: 5.1 mM,0.336
same,scaled lipid accumulation score,[2],0.397
"Oc1cc(O)c2c(c1)O[C@H](c1ccc(O)c(O)c1)[C@@H](O)C2 (racemic) [Catechin-(+,-) hydrate]",scaled lipid accumulation score,,≤ 0
CCCCCCCCCCCCCCCCOCC(CO)OC (stereo unspecified) [1-Hexadecyl-2-O-methyl-glycerol],scaled lipid accumulation score,[3],0.003
"CCCCC(C)(C)[C@H](O)C=C[C@H]1[C@H](O)CC(=O)[C@@H]1CCCCCCC(=O)O [16,16-dimethyl Prostaglandin E1]",scaled lipid accumulation score,[3],≤ 0
CCC(O)/C=C/C=O (stereo unspecified) [4-hydroxy Hexenal],scaled lipid accumulation score,[3],≤ 0
CCCCC[C@H](O)/C=C/[C@H]1[C@H](O)CC(=O)[C@@H]1CCCCCCC(=O)NCCO [Prostaglandin E1 Ethanolamide],scaled lipid accumulation score,[3],≤ 0
O=c1cc(-c2ccc(O)cc2)oc2cc(O[C@@H]3O[C@H](CO)[C@@H](O)[C@H](O)[C@H]3O)cc(O)c12 [Cosmosiin],scaled lipid accumulation score,[2],0.333
CC(C)=CCC/C(C)=C\CO [Nerol],scaled lipid accumulation score,[2],≤ 0
CC(C)=CCC/C(C)=C/CC/C(C)=C/CC[C@]1(C)CCc2cc(O)c(C)c(C)c2O1 [.gamma.-Tocotrienol],scaled lipid accumulation score,[3],≤ 0
CC12CC3CC(C)(C1)CC(N)(C3)C2,scaled lipid accumulation score,[2],0.869 (active)
NC12CC3CC(CC(C3)C1)C2 [Adamantamine fumarate],scaled lipid accumulation score,,0.029
NC12CC3CC(CC(C3)C1)C2 [Symmetrel],scaled lipid accumulation score,[2],0.158
NC12CC3CC(CC(C3)C1)C2 [Amantadine HCl],scaled lipid accumulation score,[1],≤ 0
same,scaled lipid accumulation score,[2],0.042
CC12CC3CC(C)(C1)CC(N)(C3)C2 [Memantine HCl],scaled lipid accumulation score,[1],0.012
same,scaled lipid accumulation score,[2],0.415
CC12CC3CC(C)(C1)CC(N)(C3)C2 [Memantine hydrochloride],scaled lipid accumulation score,library stock concentration: 9.3 mM,0.689
same,scaled lipid accumulation score,[2],0.344 and 0.653 and 0.597
CC12CC3CC(C)(C1)CC(N)(C3)C2 [Memantine Hydrochloride],scaled lipid accumulation score,,0.399
CC12CC3CC(C)(C1)CC(N)(C3)C2.Cl [Memantine hydrochloride],scaled lipid accumulation score,[2],1.05 (active)
NC12CC3CC(CC(C3)C1)C2 [Amantadine hydrochloride],scaled lipid accumulation score,[2],0.29 and 0.659
same,scaled lipid accumulation score,library stock concentration: 10.7 mM,0.031
COC(=O)CCCCCCC1C(O)CC(O)C1CCC(O)C#Cc1ccccc1F (stereo unspecified),scaled lipid accumulation score,[3],≤ 0
NC(=S)NCCC[C@H](N)C(=O)O [Thiocitrulline [L-Thiocitrulline]],scaled lipid accumulation score,library stock concentration: 26.1 mM,0.069
NC(=S)NCCC[C@H](N)C(=O)O [L-Thiocitrulline (hydrochloride)],scaled lipid accumulation score,[3],0.048
Cc1cccc(CC(=O)N2CCc3c2ccc(-c2cn(C)c4ncnc(N)c24)c3F)n1,scaled lipid accumulation score,[1],≤ 0
same,scaled lipid accumulation score,[2],≤ -0.001
CCC(CC)CNc1cc(C(=O)NCCN(C)C)cc(S(=O)(=O)Nc2ccc(OC)cc2)c1,scaled lipid accumulation score,[2],0.996 (active)
CCN(CC)CCNC(=O)c1ccc(NS(C)(=O)=O)cc1 [Sematilide monohydrochloride monohydrate],scaled lipid accumulation score,[2],≤ -0.07
COc1cc(C(=O)NCc2ccc(OCCN(C)C)cc2)cc(OC)c1OC [Trimethobenzamide hydrochloride],scaled lipid accumulation score,,≤ 0
same,scaled lipid accumulation score,library stock concentration: 4.7 mM,0.028
same,scaled lipid accumulation score,[2],≤ 0
